Source: PubChem BioAssay AID1903 (Southern Research Specialized Biocontainment Screening …, 2009)
Among all 310,000 compounds or so, about 1,200 (0.39%) were called active. How the calls were made is not given here. These entries were drawn from the full list. Potency and affinity values are given separately.

Target: Large T antigen (Simian virus 40) (UniProt P03070)
Assay: TAg ATPase/helicase activity blockers – biochemical (AID 1903)
Settings: SV40 large T antigen ATPase/helicase inhibition assay; at 20 µM; hits give high values

Sequence of Large T antigen (Simian virus 40) (P03070 whole entry, looked up): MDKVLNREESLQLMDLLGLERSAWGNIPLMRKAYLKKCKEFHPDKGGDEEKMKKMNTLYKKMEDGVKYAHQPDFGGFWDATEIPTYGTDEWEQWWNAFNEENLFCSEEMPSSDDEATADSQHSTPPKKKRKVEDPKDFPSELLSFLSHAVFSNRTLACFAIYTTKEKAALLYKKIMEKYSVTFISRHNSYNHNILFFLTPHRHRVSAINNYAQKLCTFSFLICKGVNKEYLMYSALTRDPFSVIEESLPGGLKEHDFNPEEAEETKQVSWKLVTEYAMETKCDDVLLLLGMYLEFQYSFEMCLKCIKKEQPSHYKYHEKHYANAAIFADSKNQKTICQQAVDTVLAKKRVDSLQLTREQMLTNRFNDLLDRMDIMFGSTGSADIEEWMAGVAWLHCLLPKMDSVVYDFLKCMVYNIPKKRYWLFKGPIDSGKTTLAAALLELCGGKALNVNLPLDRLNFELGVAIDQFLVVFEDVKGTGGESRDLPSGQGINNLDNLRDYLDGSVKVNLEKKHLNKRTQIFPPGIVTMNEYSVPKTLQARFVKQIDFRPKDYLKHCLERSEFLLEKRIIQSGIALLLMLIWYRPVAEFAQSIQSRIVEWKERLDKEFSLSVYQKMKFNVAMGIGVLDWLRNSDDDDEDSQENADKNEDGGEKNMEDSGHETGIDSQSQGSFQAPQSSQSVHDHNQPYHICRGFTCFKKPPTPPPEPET

inhibition, inactive:
CCOC(=O)c1nc(-c2ccccc2)sc1C(C)=O 13.2%
Cc1ccc(C)c(NC(=O)CN(C)C(=O)c2cc3ccccc3o2)c1 13.7%
CN1CCN(c2ccc(S(=O)(=O)N3CCCCC3)cc2[N+](=O)[O-])CC1 23.6%
O=[N+]([O-])c1ccc(N2CCCCC2)cn1 4.49%
CC(=O)c1ccc(N2CCN(c3ccc(C(N)=O)cc3[N+](=O)[O-])CC2)cc1 12.7%
O=[N+]([O-])c1cc(S(=O)(=O)Nc2ccccc2)ccc1N1CCN(c2ccc(O)cc2)CC1 17.3%
COc1ccc(N2CCN(c3ccc(C(N)=O)cc3[N+](=O)[O-])CC2)cc1 20.4%
O=[N+]([O-])c1ccc(N2CCOCC2)cn1 20.2%
CSc1ncccc1C(=O)Nc1nc(C(C)(C)C)cs1 8.58%
COc1ccc(C(CC(=O)NCc2ccccc2)C(C)C)cc1 (centres undefined) 6.33%
Cc1c(NC(=O)C(C)OC(=O)COc2ccccc2)c(=O)n(-c2ccccc2)n1C (centres undefined) 10.4%
CCCCN(CCCC)CCNC(=O)Cc1nc2c(c(=O)[nH]c(=O)n2C)n1C 3.54%
CC(NC(=O)Nc1ccc(F)cc1F)c1ccc2c(c1)OCO2 (centres undefined) 16.7%
CCCn1c(SCC(=O)NCc2ccc(C)cc2)n[nH]c1=O 7.77%
COc1ccc(NC(=O)CN(C)C(=O)c2cccc(S(=O)(=O)N3CCN(Cc4ccccc4)CC3)c2)cc1 8.39%
COCCn1c(SCC(=O)N2CC(C)OC(C)C2)nc2c([nH]c3ccccc32)c1=O (centres undefined) -1.92%
COc1ccc(OC)c(/C=N/NC(=O)C(=O)N/N=C/c2cc(OC)ccc2OC)c1 -5.1%
O=C(CCc1ccc(O)c(O)c1)N/N=C/c1ccc2c(c1)OCO2 32.3%
COc1ccc(OC)c(/C=N/NC(=O)CCc2c(C)n[nH]c2C)c1 5.18%
CN1CCN(CCC(=O)N/N=C/c2cc3c(cc2[N+](=O)[O-])OCO3)CC1 4.45%
CCN(CC)S(=O)(=O)c1cccc(NC(=O)COC(=O)CCc2nc3ccccc3s2)c1 11.8%
Cc1snc(S(=O)(=O)/C(C#N)=N/Nc2ccc(C(F)(F)F)cc2)c1C#N 6.46%
Cc1ccc(C)c(C(=O)CSc2nnc(C)s2)c1 -0.65%
CC1CCCCN1C(=O)CSc1nc(N)nc(N)n1 (centres undefined) 3.86%
COc1ccc(NC(=O)c2ccccc2NC(=O)COc2ccccc2)cc1 12.1%
COC(=O)c1ccc(OC)c(NS(=O)(=O)c2ccc(-n3cnnn3)cc2)c1 2.42%
O=c1nc(-c2ccccc2)n(-c2ccccc2)[nH]1 -3.35%
Cn1nc(-c2ccccc2)nc1-c1ccccc1 11.2%
COc1cc(C(=O)NCC(=O)N/N=C/c2ccccn2)cc(OC)c1OC 10.4%
CCc1c(C(=O)NNC(=S)Nc2ccc(S(=O)(=O)Nc3ncccn3)cc2)csc1C 15.1%
Cc1n[nH]c(C)c1S(=O)(=O)N1CCC(C(=O)Nc2cccc(F)c2)CC1 4.04%
O=C(NCCc1ccccc1)C1CCN(S(=O)(=O)N2CCCC2)CC1 7.04%
CCN(CC)S(=O)(=O)c1ccc(NC(=O)CCNC(=O)c2ccco2)cc1 7.03%
CCC(=O)Nc1ccc(NC(=O)c2ccco2)cc1 2.13%
COc1cccc(OC)c1C(=O)Nc1ccc(NC(=O)c2ccco2)cc1 2.08%
COc1ccccc1NC(=O)c1ccc(NC(=O)c2ccco2)cc1 9.63%
O=C(Nc1ccc(NC(=O)c2ccco2)cc1)c1ccco1 3.69%
Cc1ccc(NC(=O)CCNC(=O)c2ccco2)cc1 1%
CC(=O)Nc1ccc(NC(=O)c2ccccc2F)cc1 2.47%
O=C(Nc1ccc(F)cc1)c1ccccc1F 12.9%
Cc1cccc(C)c1OCC(=O)NNC(=O)c1ccoc1C 2.67%
CN(C)CCCN(C(=O)c1ccc2ccccc2c1)c1nc2cc3c(cc2s1)OCO3 3.84%
CCOC(=O)n1c(=O)n(C)c2ccc(Br)cc21 4.58%
C(=C\c1ccccc1)/C=N/Nc1nncc(-c2ccccc2)n1 8.88%
Cc1ccc(CN2CCN(C3CCC3)CC2CCO)cc1 (centres undefined) 9.81%
COc1cc([C@H]2Oc3cc([C@H]4Oc5cc(O)cc(O)c5C(=O)[C@@H]4O)ccc3O[C@@H]2CO)ccc1O 22.1%
COc1cc(C2Oc3cc(C4Oc5cc(O)cc(O)c5C(=O)C4O)ccc3OC2CO)ccc1O (centres undefined) 22.1%
CCc1nnc(SCc2ccc(C(=O)OC)o2)n1N 15%
CN1/C(=C\C=N\NC(=O)c2cccnc2)C(C)(C)c2ccccc21 33.6%
CN1/C(=C/C=N/NC(=O)c2ccc([N+](=O)[O-])cc2)C(C)(C)c2ccccc21 4.27%
Cn1c2ccccc2c(=O)c2ccc(F)cc21 0.83%
Cc1ccccc1N1CC(=O)N(c2ccccc2C)CC1=O 0.89%
COc1cccc(C(=O)NC2CC3CCCC(C2)N3CC(=O)Nc2ccccc2)c1 (centres undefined) 34%
O=C(CN1C2CCCC1CC(NC(=O)c1ccccc1)C2)Nc1ccccc1 (centres undefined) -14.7%
O=C(CN1C2CCCC1CC(NC(=O)c1ccccc1)C2)NC1CC1 (centres undefined) 6.22%
COc1cccc(C(=O)NC2CC3CCCC(C2)N3CC(=O)Nc2ccccc2C(F)(F)F)c1 (centres undefined) -1.46%
COc1cc(OC)c(C(=O)NC23CC4CC(CC(C4)C2)C3)cc1OC 3.9%
COC(=O)c1ccc(/C=N/OCC(=O)NCCc2ccc(OC)c(OC)c2)cc1 2.45%
Cn1c(-c2ccccc2)c[n+]2c1-c1ccccc1C2 6.66%
Cc1cccc(N2CCN(C3=NC(=O)C(=C4CCCCC4)S3)CC2)c1 7.31%
CCOc1ccc(NS(=O)(=O)c2ccc(N)cc2)cc1 2.32%
O=C(O)c1cccc2c1C(=O)c1ccccc1C2=O 2.63%
Nc1c(C(=O)O)ccc2c1C(=O)c1ccccc1C2=O 6.68%
CC(C)Oc1ccc(S(=O)(=O)N2CCOCC2)cc1NC(=O)C1CCC1 4.96%
Cc1nn(-c2ccccc2)c(N)c1Sc1ccc([N+](=O)[O-])cc1 -2.9%
COc1c(/C=N/Nc2ccc([N+](=O)[O-])cc2[N+](=O)[O-])c(C)nn1-c1ccccc1 -4.36%
C=CCn1cc(CN2CCC(C(=O)Nc3cccc(-c4cccc(F)c4)c3)CC2)c(C)n1 9.97%
CCN1C(=O)CC(N2CCC(Nc3ccc(F)cc3)CC2)C1=O (centres undefined) 0.22%
CCN1C(=O)CC(N2CCN(c3ccc(OC)cc3)CC2)C1=O (centres undefined) 27.7%
O=C(OCc1cn(Cc2ccccc2)nn1)c1ccccc1 7.89%
COc1ccc2nc(NC(=O)/C=C/c3ccc4c(c3)OCO4)sc2c1 5.17%
Cc1ccc(S(=O)(=O)N(C(=O)c2ccncc2)c2ccc(OC(=O)c3ccncc3)cc2)c(C)c1 23.4%
O=C(Oc1ccc(N(C(=O)c2ccncc2)S(=O)(=O)c2ccc(F)cc2)cc1)c1ccncc1 32%
C=CCN(c1ccccc1Cl)S(=O)(=O)c1cccc(C(=O)NCCc2ccc(OC)cc2)c1 5.14%
COc1ccccc1CNCC(O)Cn1c2ccccc2c2ccccc21 (centres undefined) 16%
CCN(CC)c1ccc(NC(=O)c2c(OC)cccc2OC)c(C)c1 24.5%
CCn1cc(C(=O)Nc2ccc(C)c([N+](=O)[O-])c2)cn1 2.51%
CCN(CC)c1ccc(NC(=O)c2ccco2)c(C)c1 38%
CCN(CC)c1ccc(NC(=O)c2ccc3c(c2)OCO3)c(C)c1 22.6%
CCc1ccc(NC(=O)c2cccnc2)cc1 21.3%
O=C(Nc1ccc(NC(=O)c2cccnc2)cc1)c1ccccc1 9.81%
CCN(CC)c1ccc(NC(=O)c2cc(OC)cc(OC)c2)c(C)c1 19.6%
CCn1cc(C(=O)Nc2ccc(F)c(F)c2)cn1 16%
O=C(CSc1nnc(Cc2ccccc2)n1Cc1ccco1)NC12CC3CC(CC(C3)C1)C2 3.4%
CN(C)C(=O)C1CCC(=O)N1Cc1cccs1 (centres undefined) 3.97%
COc1ccc(N=Cc2c(O)n(-c3ccc(OC)cc3)c(=O)c3ccccc23)cc1 17.6%
CCOc1ccccc1N1CC(C(=O)NCCOc2ccccc2OC)CC1=O (centres undefined) 3.13%
Cc1ccc(-c2nc(CS(=O)(=O)CC(=O)N3CCN(C)CC3)c(C)o2)cc1 6.58%
Cc1nc2scc(C)n2c(=O)c1S(=O)(=O)N1CCN(c2ccc([N+](=O)[O-])cc2)CC1 13.7%
CCc1ccc(N2CC(C(=O)NC3CC3)CC2=O)cc1 (centres undefined) 12.7%
Cc1cc(F)ccc1NC(=O)c1cccnc1 3.85%
Cc1ccccc1NC(=O)c1cccnc1 -1.13%
CCOc1ccc(C(=O)N/N=C/c2ccc(-c3ccc(S(=O)(=O)Nc4ncccn4)cc3)o2)cc1 26.6%
CCCOc1ccc(C(=O)N/N=C/c2ccc(-c3ccc(S(=O)(=O)Nc4ncccn4)cc3)o2)cc1 35.9%
